# Results reported in article PMC4336329 (PLoS ONE, 2015).
# Screen size: about 310,000 compounds; about 14,000 (4.5%) showed an effect of 50% or more. The effect is printed as a negative number. The sample holds strong results, similar compounds and a random draw of the others, so the mix is not that of the screen.
# Molecular target: human ether-à-go-go-related gene (hERG) potassium channel (human, UniProt Q12809)
# Test: primary screen, population patch clamp on CHO cells stably expressing hERG; higher = less effect of the substance
# 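Further: peak tail current of the secondary pulse compared with the same well before compound.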
# Sequence of human ether-à-go-go-related gene (hERG) potassium channel (Q12809 whole entry, looked up): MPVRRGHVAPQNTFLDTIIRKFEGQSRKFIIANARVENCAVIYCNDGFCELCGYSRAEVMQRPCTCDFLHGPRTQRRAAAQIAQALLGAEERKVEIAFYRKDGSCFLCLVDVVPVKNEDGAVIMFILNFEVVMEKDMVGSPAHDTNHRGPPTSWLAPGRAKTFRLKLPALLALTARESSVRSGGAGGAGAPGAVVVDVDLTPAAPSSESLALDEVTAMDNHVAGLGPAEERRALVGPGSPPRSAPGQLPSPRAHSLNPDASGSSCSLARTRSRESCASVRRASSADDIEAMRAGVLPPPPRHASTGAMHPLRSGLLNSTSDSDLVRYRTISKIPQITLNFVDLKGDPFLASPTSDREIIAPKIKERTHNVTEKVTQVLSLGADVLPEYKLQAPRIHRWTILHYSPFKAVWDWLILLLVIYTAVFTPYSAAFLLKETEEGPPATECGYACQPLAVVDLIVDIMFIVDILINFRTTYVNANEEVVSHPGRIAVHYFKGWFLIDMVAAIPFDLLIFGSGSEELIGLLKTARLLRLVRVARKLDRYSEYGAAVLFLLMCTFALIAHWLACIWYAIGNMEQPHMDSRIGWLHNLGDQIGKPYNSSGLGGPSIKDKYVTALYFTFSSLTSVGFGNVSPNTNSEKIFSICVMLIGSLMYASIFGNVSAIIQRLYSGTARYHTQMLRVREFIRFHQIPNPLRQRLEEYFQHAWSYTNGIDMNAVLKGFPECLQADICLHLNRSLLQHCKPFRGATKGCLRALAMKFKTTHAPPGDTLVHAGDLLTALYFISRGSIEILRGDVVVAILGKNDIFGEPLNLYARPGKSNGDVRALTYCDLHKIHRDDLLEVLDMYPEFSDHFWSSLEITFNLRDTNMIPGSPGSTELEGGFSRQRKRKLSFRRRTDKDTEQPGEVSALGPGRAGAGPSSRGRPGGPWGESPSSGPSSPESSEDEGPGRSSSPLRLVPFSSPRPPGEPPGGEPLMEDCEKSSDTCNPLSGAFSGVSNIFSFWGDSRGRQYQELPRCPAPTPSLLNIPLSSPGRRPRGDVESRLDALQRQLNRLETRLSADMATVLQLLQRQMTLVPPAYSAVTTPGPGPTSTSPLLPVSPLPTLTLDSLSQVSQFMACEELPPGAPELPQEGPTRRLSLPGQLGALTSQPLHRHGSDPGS
row,Structure (SMILES),"hERG current change (%, negative = inhibition) at 10uM [%]"
1,CC(C)/C=C/CN1CCC(Oc2ccc(C(=O)N3CCCC3)cc2)CC1,-35.3
2,CCCC1=NN(c2ccc([N+](=O)[O-])cc2)C(=O)/C1=C\N(C)C,-7.95
3,Cc1nc(N2CCC(C(N)=O)CC2)c2nnn(Cc3ccccc3)c2n1,16.3
4,N#Cc1ccc(-c2ccc3c(c2)OCO3)nc1SCC(=O)OCc1ccccc1,9.22
5,CCn1cc(CN2CCC(C(=O)Nc3cccc(-c4cccc(OC)c4)c3)CC2)cn1,-49.8
6,C=CCn1c(O)c(C(C)=NCCc2ccccc2)c(=O)[nH]c1=O,-14.7
7,COC1CCCN(Cc2cn(C)nc2-c2ccc(Oc3ccccc3)cc2)C1 (centres unmarked),-40.7
8,O=C(Cc1cn(Cc2cccc(Cl)c2)c2ccccc12)N1CCCC1,-50
9,O=C(OCC(=O)N1CCN(C(=O)c2ccco2)CC1)c1cc(-c2ccco2)nc2ccccc12,-69.7
10,COc1ccc(CCn2c(O)c(C=Nc3ccccc3F)c(=O)[nH]c2=O)cc1OC,20.3
11,Nc1nc(Cl)cc(Sc2ccc3ccccc3c2)n1,14.1
12,O=C(CSc1nnc(-c2cccnc2)n1Cc1ccco1)c1ccc2ccccc2c1,-45.6
13,COc1ccccc1CNCc1ccc(C)cc1.O=C(O)C(=O)O,-6.14
14,Cc1[nH]c(C)c(S(=O)(=O)N2CCN(c3ccc(Cl)cc3)CC2)c1C(=O)N1CCCC1,-66.4
15,O=C(CSCc1ccccn1)Nc1ccccc1,1.85
16,Cc1ccc(-c2csc(N(CCCN(C)C)C(=O)c3ccco3)n2)cc1.Cl,-74.8
17,N#CC1=CN(Cc2ccccc2)C=C(/C=N/Nc2ccccc2)C1,-5.72
18,O=C(CN1CCOCC1)c1ccc2cc[nH]c2c1,8.82
19,Cc1cc(Nc2ccc(C(=O)N3CCCCC3)cc2)c2cccc(C)c2n1,-23.5
20,O=C(NCc1ccc(OC(F)(F)F)cc1)C1CC(c2ccccc2[N+](=O)[O-])=NO1 (centres unmarked),-68.3
21,COc1ccccc1N1CCN(Cc2ccc(Br)cc2)CC1.O=C(O)C(=O)O,-70.3

row,Structure (SMILES),"hERG current change (%, negative = inhibition) at 10uM [%]"
1,CN(C)C(=O)CSc1nnc(NC(=O)CCc2ccccc2)s1,-5.24
2,O=C(C1CC1)N(CCN(Cc1ccccc1)C(=O)C1CC1)Cc1ccccc1,-28.9
3,Cc1c(C(=O)NC2CCOC2)oc2c(F)cccc12 (centres unmarked),30.1
4,O=C(Nc1ccnn1C1CCN(CCCc2ccccc2)CC1)c1ccccc1Cl,-82.2
5,Cc1cc(C(=O)N2CCN(Cc3ccc4c(c3)OCO4)CC2)on1,-4.02
6,CC(NC(=O)c1cnccn1)c1ccc(S(N)(=O)=O)cc1 (centres unmarked),-2.33
7,CCCCCC(=O)N1CCN(CCN=CC2=C(O)CC(c3ccc(OC)c(OC)c3)CC2=O)CC1 (centres unmarked),-78.8
8,Cc1c(OCC(=O)NC2CCN(Cc3ccccc3)CC2)ccc2c3c(c(=O)oc12)CCC3,-47.7
9,CCOC(=O)c1ccc(NC(=O)N2C3CCCC2CC(NC(C)=O)C3)cc1 (centres unmarked),-11.6
10,O=C(CSc1nnc2ccc(-c3ccncc3)nn12)Nc1ccc(F)cc1,-63.2
11,Cc1ccc(C(c2cc(Cl)c3cccnc3c2O)N2CCN(C)CC2)cc1 (centres unmarked),-9.97
12,Cc1ccc2c(c1)c1ncnc(N3CCc4ccccc4C3)c1n2C,0.68
13,COc1ccccc1Nc1nc(NCCO)nc(N)c1[N+](=O)[O-],2.88
14,COc1ccccc1NC(=O)CCCN1C(=O)C2CC=CCC2C1=O (centres unmarked),11.1
15,Cc1cc(=O)oc2cc(OCC(O)CN3CCN(c4ccccc4)CC3)ccc12.Cl (centres unmarked),-47.4
16,COc1ccc(NC(=O)N2CCC(C(=O)c3ccc(F)cc3)CC2)cc1,-18.6
17,CCOc1ccc2ccccc2c1/C=N\NC(=O)OC,12.7
18,Cc1ccc(CNC(=O)C2CC(c3cc(C(F)(F)F)cc(C(F)(F)F)c3)=NO2)o1 (centres unmarked),-12.1
19,O=C(Nc1ccccc1Cl)N1CCN(c2ccc3nnc(-c4ccccc4)n3n2)CC1,-73.5
20,CC(=O)Nc1sc2c(c1C(c1ccccn1)N1CCN(C)CC1)CCCC2 (centres unmarked),-12.9
